GLP1R cytotox – cytotoxic in the GLP-1 receptor inverse agonist counter-screen | hit rate 0.13% among 410,000 | AID 624418 | Potency, µM (top dose mostly 38.3 µM), for inactives: top-dose activity change, negative = inhibition, most hits filed as inhibitors | HEK293 cAMP-luciferase reporter cells, luminescence, 24 h;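 also: loss of luciferase light is scored as toxicity; % is scaled to controls: 0 for no effect and ±100 for the full control effect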
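Quantitative HTS format, 1536 wells, 200 cells/uL seeded. Compounds: 23 nL, 24 h, 37 °C. Detection: luciferase reagent, luminescence at 12 min RT; decreased signal taken as cytotoxic.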
GLP-1R agonist – activates the human GLP-1 receptor | HEK293 GLP-1R CRE-luciferase, luminescence, 4-6 h; cells express a hypersensitive GLP-1R form | hit rate 0.007% among 380,000 | Potency, µM (titrated, usually from 45.6 µM), for inactives: at the top dose activation, hits mostly activators | P43220; also: % of control where 0% means no effect
Target sequence (P43220 whole entry, looked up): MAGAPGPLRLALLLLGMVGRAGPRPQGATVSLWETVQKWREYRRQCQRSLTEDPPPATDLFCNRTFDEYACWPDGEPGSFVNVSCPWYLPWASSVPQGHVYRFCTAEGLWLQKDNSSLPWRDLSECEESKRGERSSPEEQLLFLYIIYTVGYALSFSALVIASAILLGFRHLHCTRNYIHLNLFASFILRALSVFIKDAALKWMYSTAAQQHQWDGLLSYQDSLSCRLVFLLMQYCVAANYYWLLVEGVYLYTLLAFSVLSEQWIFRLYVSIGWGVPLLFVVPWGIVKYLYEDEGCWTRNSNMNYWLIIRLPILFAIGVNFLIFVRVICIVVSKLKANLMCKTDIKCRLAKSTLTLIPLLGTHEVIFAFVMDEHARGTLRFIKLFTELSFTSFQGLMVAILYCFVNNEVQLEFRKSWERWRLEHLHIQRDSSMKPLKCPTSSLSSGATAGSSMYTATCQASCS
PTHR1 agonist – activates the human parathyroid hormone receptor PTHR1 | Q03431 | HEK293 GP2 PTHR1 cells, GloSensor cAMP luminescence, 1 h | Potency, µM (doses to about 115 µM), inactives show at the highest dose activation, most hits filed as activators | hit rate 0.075% among 410,000 | AID 743266; also: nearly all actives have a fitted effect of over 55% in size
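HEK-293-derived GP2 cells expressing PTHR1 and a GloSensor cAMP reporter, 3,000/well, plated overnight, given luciferin plus IBMX (each 0.5 mM as added) for 1 h at 37 °C, then compound for 1 h at 37 °C. Luminescence was read after 15 min at room temperature.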
GLP1R inv ag – inverse agonists of human GLP-1 receptor; HEK293 GLP-1R CRE-luciferase, luminescence, 24 h; GLP-1R form is constitutively active; Potency, µM (series often up to 38.3 µM), for inactives: at the highest dose activity change, negative = inhibition, most hits filed as inhibitors; hit rate 1.6% among 410,000; AID 624417; also: % is scaled to controls: 0 for no effect and ±100 for the full control effect; nearly all actives have a fitted effect of over 55% in size
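qHTS in 1536-well format: reporter HEK293 cells expressing constitutive GLP-1R activity in DMEM + 10% Nu serum, 24 hr with compounds at 37 deg C, luminescence read after 12 min with detection reagent.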
* hit, by the source's call; i = inactive; ? = inconclusive; nt = no result shown; [ ] = remark or other dose. Most compounds without a hit are left out; they make up all but 1.7% or so of the library. Calls follow the shape of the dose curve; as a rule, active = well fitted curve in the direction sought with a large enough effect; inconclusive = small, poorly fitted or top-dose-only effect, or another doubt; inactive = no such curve, though single readings can be large; an effect the other way counts as inactive or inconclusive. Potency is read from the fitted curve at half-maximal effect.

SMILES | GLP1R cytotox | GLP-1R agonist | PTHR1 agonist | GLP1R inv ag
Cn1c(=O)cc(SCC(=O)N2CCN(c3ccccc3F)CC2)c2ccc(Cl)cc21 | 1% | nt | -9% | 5%
CCN(CC)S(=O)(=O)c1ccc2c(c1)N(CC(=O)Nc1ccccc1F)C(=O)C1CCCN21 (configuration not stated) | 3% | nt | i | 12%
C=Cc1ccc(Cn2c(C(=O)O)c(CNCc3ccc(F)cc3)c3ccc(C)cc32)cc1 | ? | nt | -9% | ?
C[C@@]12CCC=C[C@H]1[C@H](c1ccc3ccccc3c1/C=C/c1ccccc1)N(Cc1ccccc1)C2=O | 2% | 0% | 5% | 5%
CN1CCN(c2ccccc2NC(=O)c2ccc(-c3ccc(Cl)c(Cl)c3)o2)CC1 | 3% | 1% | i | -5%
Cc1cccc(NC(=O)c2cc(S(=O)(=O)c3ccccc3)ccc2Cl)c1 | -10% | -20% | -16%[57.5 µM] | 8.9µM*
O=C(NCCc1ccccc1)c1cc(S(=O)(=O)N2CCOCC2)ccc1F | 5% | 23% | -39% | -4%
COc1ccc(CN2CCN(CCCc3ccccc3)C(CCO)C2)c(O)c1 (configuration not stated) | -10% | -5% | i | -15%
CCC(=O)N1CCc2cc(Br)cc(S(=O)(=O)N3CCCC(C(=O)N(C)c4ccc(Br)cc4)C3)c21 (configuration not stated) | 4% | 1% | ? | 16%
FC(F)(F)c1cccc(NC(=S)Nc2ccc(Cl)c(Cl)c2)c1 | -29% | 0% | -21% | ?
CCOC(=O)CSc1cccc2cccnc12 | 3.5µM* | -35% | i | ?
Cc1cccc2sc(N(CCCN(C)C)C(=O)c3ccc(C(=O)c4ccccc4)cc3)nc12 | ? | 4% | -11% | 5µM*
Cn1nc(-c2ccccc2)cc1NC(=O)Nc1ccccc1F | -27% | 7% | i | ?
S=C(Nc1ccccc1Cl)N(Cc1ccccc1)Cc1ccccn1 | ? | 5% | i | 10µM*
C=CCSc1nc2ccccc2c(=O)n1C1CCOC(C)(C)C1 (configuration not stated) | 4% | 12% | -26% | 10µM*
Oc1ccc(/C=C/c2ccc3cccc(O)c3n2)cc1Br | 202% | 1% | -1% | 10µM*
Cc1ccc(N2C(=O)N(CC(=O)Nc3ccc(C)cc3C)C(=O)C2C)cc1 (configuration not stated) | -2% | 4% | i | ?
CC(C)=CCOc1ccc([C@@H]2COc3c(ccc4c3C=CC(C)(C)O4)C2)c(O)c1 | ? | -3% | -39% | 10µM*
CCCCC(O)(c1ccccc1)C(CN1CCOCC1)c1ccccc1 (configuration not stated) | -1% | 2% | -9% | 10µM*
CCS(=O)(=O)N1Cc2ccccc2CC1C(=O)NCCc1c[nH]c2ccccc12 (configuration not stated) | 18% | 0% | -16% | -21%
Cn1c(=S)c2[nH]c(SCCN)nc2n(C)c1=O | 3.2µM* | -3% | -13% | ?
COCCNC(=O)c1cc2c(-c3ccccc3F)nn(C)c2s1 | -1% | -1% | i | 20%
CCCCNc1c(-c2cccc(-c3ccc(OC)cc3)c2)nc2ccc(C)cn12 | ? | -10% | -95% | ?
Cc1ccc(NC(=O)c2cccc(NC(=O)N3CCSc4ncccc43)c2)cc1Cl | 2% | nt | i | 6%
CN1CCN(c2ccc(NC(=O)COc3cccc4ccccc34)cc2)CC1 | 1% | 14% | i | 10µM*
SMILES | GLP1R cytotox | GLP-1R agonist | PTHR1 agonist | GLP1R inv ag
O=C(COc1ccc(Br)cc1Cl)NC1CCCCC1 | 0% | 0% | -38% | 12%
Cc1ccc(N2C(=O)N3[C@H](c4ccc(F)cc4)[C@@H]4C(=O)N(C5CCCCC5)C(=O)[C@@H]4[C@]3(C)C2=O)cc1 | -31% | -3% | -7% | 10µM*
S=C1NC2=C(CCC/C2=C\c2ccc(Cl)cc2)C(c2ccc(Cl)cc2)N1 (configuration not stated) | -26% | -1% | -49% | 7.9µM*
CC(C)CCNC(=O)c1onc(CSc2ccc(F)cc2)c1C(=O)NCCC(C)C | 19% | -4% | i | ?
Cc1ccc2c(Cl)c(C)c(N3CCCCC3)nc2n1 | ? | 18% | i | 7.1µM*
O=c1c(Cc2ccc(F)cc2)c(O)ccn1Cc1cccc(Cl)c1 | -7% | -10% | -18% | 7.9µM*
Cc1cccc(OCCCC(=O)N2CCCCCC2)c1C | 0% | 21% | -6% | 8.9µM*
CC1=NN(c2ccccc2)C(=O)/C1=C\C=C1\N(C)c2ccccc2C1(C)C | -11% | -1% | -13% | 11µM*
Cc1c(C(=O)N(Cc2ccccc2Cl)C2CCS(=O)(=O)C2)oc2ccccc12 (configuration not stated) | -31% | 14% | -14% | 10µM*
Cn1c(C(O)c2ccc(Cl)cc2)nc(Cl)c1Cl (configuration not stated) | 3% | -17% | i | 11µM*
CCN(C(=O)c1ccc(C)c(Br)c1)c1ccccc1 | 1% | 10% | i | 10µM*
CC1(C)CC2CC(C)(CN2S(=O)(=O)c2ccc(C(=O)Nc3ccc(Cl)c(S(=O)(=O)N4CCOCC4)c3)cc2)C1 (configuration not stated) | -12% | -17% | -30% | 3.5µM*
COc1ccc(-c2nc3ccccc3c(=O)n2O)cc1 | 1% | -2% | 50µM* | ?
COc1ccc(Sc2ccc(NC(=O)c3ccccc3Cl)cc2C#N)cc1 | ? | 2% | -11% | 13µM*
CCC1Oc2ccc(C)cc2N(CC(=O)N(Cc2ccc(C)o2)C2CCCC2)C1=O (configuration not stated) | -37% | -17% | -4% | 4.5µM*
COc1ccc(OCCN2CCN(C(=O)c3ccc(OC)cc3)CC2)cc1 | -9% | 5% | -23% | -7%
Cc1cccc(N2CCN(C(=O)CCc3nnc4n(CC(C)C)c(=O)c5ccccc5n34)CC2)c1C | -1% | nt | i | -12%
COc1ccc(C(=O)/C=C/c2cn(CC(O)CN3CCc4ccccc43)c3ccccc23)cc1OC (configuration not stated) | -23% | nt | -2% | 10µM*
Cc1c(NC(=O)c2ccc(-c3ccccc3)cc2)cccc1C(=O)O | 0% | -4% | i | 3.2µM*
Cc1nnc(C(C)C)n1C1C[C@H]2CC[C@@H](C1)N2CC[C@H](NC(=O)C1CCC(F)(F)CC1)c1ccccc1 (some centres not stated) | nt | -2% | nt | nt
Cc1cccc(-c2nnc(SCC(=O)NC3CCCCC3)o2)c1 | 2% | nt | i | 17%
O=C(OCc1cccc(C(F)(F)F)c1)c1cc([N+](=O)[O-])ccc1N1CCOCC1 | -9% | 23% | -26% | 10µM*
Clc1cccc(-n2cc(-c3ccccc3)c3c(N4CCCCC4)ncnc32)c1 | 9% | nt | i | 2%
Cc1ccc(C(=O)CC2(O)C(=O)N(CCc3ccccc3)c3ccc(Cl)cc32)cc1 (configuration not stated) | ? | -6% | -34% | ?
COCCN(Cc1ccccc1)C(=O)c1cccc(S(=O)(=O)N2CCN(c3ccccc3)CC2)c1 | -4% | 10% | -90% | 10µM*
CCSC1=C(C#N)C(c2ccc(F)cc2)CC(=O)N1 (configuration not stated) | -5% | 0% | -17% | -17%
CCc1ccc(NC(=O)Cn2c(=O)n(-c3ccc(OC)cc3)c(=O)c3ccc(C(=O)NCc4ccc(C)cc4)cc32)cc1 | 0% | nt | i | -2%
Fc1ccc(C2=NC(c3cccc(C(F)(F)F)c3)=Nc3ccccc3N2)cc1 | 3% | nt | -19% | ?
CCN1CCCC(Sc2nc3c([nH]2)c(=S)n(C)c(=O)n3C)C1 (configuration not stated) | ? | 0% | ? | 4.5µM*
